An excerpt weighted towards active compounds, which were near 3.5% of everything screened.
GDH-TPI counter-1 – counter-screen for M. tuberculosis FBA inhibitors: GDH-TPI coupled enzymes; GDH-TPI coupled enzyme counterscreen, NADH absorbance; inhibition, % at 4.8 µM; hit rate 1.2% among 360,000; AID 588335; in the data active = inhibition above about 30%;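 also: 0% = DMSO wells and 100% = wells lacking the enzyme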
FadD28 FP inh – M. tuberculosis FadD28 bisubstrate binding inhibition; FadD28 bisubstrate probe binding, fluorescence polarization; inhibition, % at 12.5 µM; hit rate 0.22% among 360,000; AID 588549; in the data active = inhibition above about 8.5%, passing the limit was not always enough
Mtb FBA inh – Mtb fructose-bisphosphate aldolase inhibition. P9WQA3. purified M. tuberculosis FBA, fluorescence read-out. inhibition, % at 1 µM. hit rate 2.3% among 360,000;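 also: 0% = vehicle and 100% = reference inhibitor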
Rv3671c protease – inhibitors of M. tuberculosis serine protease Rv3671c; inhibition, % at 5.96 µM; AID 2606; hit rate 0.048% among 320,000; in the data active = inhibition above about 38%;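 also: extracellular domain of Rv3671c used as enzyme; 0% = enzyme with DMSO and 100% = no enzyme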
Target sequence (P9WHR9 whole entry, looked up, the tested form may be a part): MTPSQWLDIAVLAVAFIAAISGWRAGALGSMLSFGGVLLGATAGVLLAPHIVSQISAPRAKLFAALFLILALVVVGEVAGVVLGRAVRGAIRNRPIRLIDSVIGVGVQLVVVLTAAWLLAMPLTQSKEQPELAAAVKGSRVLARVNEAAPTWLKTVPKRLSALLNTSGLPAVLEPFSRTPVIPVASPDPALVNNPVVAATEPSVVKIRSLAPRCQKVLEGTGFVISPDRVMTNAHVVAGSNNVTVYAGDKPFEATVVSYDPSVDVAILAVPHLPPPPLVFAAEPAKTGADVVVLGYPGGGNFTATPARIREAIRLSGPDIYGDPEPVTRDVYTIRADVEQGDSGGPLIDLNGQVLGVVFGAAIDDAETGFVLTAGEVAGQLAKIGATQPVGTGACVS
Mtb UGM inh – inhibitors of M. tuberculosis UDP-galactopyranose mutase; AID 504406; P9WIQ1; hit rate 0.06% among 320,000; inhibition, % at 10 µM; purified UGM, fluorescence polarization probe displacement; in the data active = inhibition above about 10%, passing the limit was not always enough
Mtb hypoxia inh – inhibitors of hypoxia-regulated fluorescent reporter in Mycobacterium tuberculosis | hit rate 0.1% among 300,000 | AID 1159583 | M. tuberculosis hypoxia-regulated fluorescent reporter, fluorescence | fluorescence inhibition, % (no concentration beside the values); in the data active = fluorescence inhibition mostly above about 23%, no sharp cut-off; inactive = mostly below about 17%
Mtb FBA confirm – Mtb FBA inhibition, confirmed | shares compounds with Mtb FBA inh | purified M. tuberculosis FBA, fluorescence read-out | inhibition, % at 1 µM | hit rate 78% among 5,600 | AID 651616;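 also: 0% = vehicle wells and 100% = reference inhibitor wells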
GDH-TPI counter-2 – counter-screen for M. tuberculosis FBA inhibitors: GDH-TPI coupled enzyme inhibition | GDH-TPI coupled enzyme counterscreen, fluorescence | inhibition, % at 1 µM | hit rate 81% among 5,600 | shares compounds with Mtb FBA inh; in the data active = inhibition above about 10%
Starred values were filed as active, the others as inactive; · = no result given; + = active, no number. Rule as the data show it, unless noted: active = inhibition above about 27%; inactive = the rest.

SMILES	GDH-TPI counter-1	FadD28 FP inh	Mtb FBA inh	Rv3671c protease	Mtb UGM inh	Mtb hypoxia inh	Mtb FBA confirm	GDH-TPI counter-2
O=C(NN=Cc1cccc([N+](=O)[O-])c1)c1ccc2c(c1)OCCO2	·	·	·	·	·	7	·	·
COC(=O)C12CCc3cc(OC)ccc3C1=CC(=O)C2 (centres undefined)	34*	0	95*	·	·	·	95*	94*
CC1(C)CC(=O)C=C(Nc2ccc(O)cc2)C1	19	-2	2	·	·	·	·	·
O=C(NCc1cccnc1)c1cnn2ccccc12	6	-3	30*	-3	0	0	193*	140*
COc1cc(C)cc2oc(=O)c(CC(=O)N3CCN(C(=O)C4COc5ccccc5O4)CC3)c(C)c12 (centres undefined)	2	-5	104*	-3	-1	13	64*	54*
CN(C)C(CNC(=O)c1cc(-c2ccco2)nc2ccccc12)c1ccccc1 (centres undefined)	10	-2	38*	0	5	7	9	-4
COc1cccc(C=NNC(=O)c2cccc([N+](=O)[O-])c2)c1OS(=O)(=O)c1ccccc1	·	·	·	·	·	0	·	·
CCOC(=O)c1sc2nc(CC(C)C)c3c(c2c1N)CCC3	8	-1	15	-7	-1	·	·	·
Cc1cc(=O)oc2cc(NC(=O)c3ccccc3OC(F)F)ccc12	17	-1	53*	6	-1	10	70*	49*
CC(=O)Nc1ccc(-c2cc(C(=O)O)c3cc4ccccc4cc3n2)cc1	3	-1	24	·	·	·	·	·
Nc1nc(Nc2cccc(F)c2)nc2ccccc12	5	-3	-5	-6	1	-12	·	·
Cn1ccc2c(-c3ccc4c(c3)OCCO4)cc3c(c21)C1CCC3O1 (centres undefined)	·	2	109*	·	·	·	1	-4
Cc1ccc(F)cc1-c1nc(NCC2CC2)nc2ccsc12	10	-6	46*	·	·	·	70*	56*
CC(=O)Nc1ccc(-c2cn3cc(C)ccc3n2)cc1	15	-1	74*	4	0	8	+	145*
CC1(C)CC(=O)c2cc(OCC(=O)NCc3cccnc3)ccc2O1	-1	-1	62*	-6	-2	6	-3	-6
CC(=O)c1ccc(N2CCN(S(=O)(=O)c3ccc4c(c3)NC(=O)CC(=O)N4)CC2)cc1	10	-4	0	0	-2	0	·	·
CCCCCCc1cc2cc(S(=O)(=O)c3ccc(F)c(Cl)c3)c(=O)oc2cc1O	-7	-1	8	-15	·	0	·	·
COc1cc(OC)cc(-c2c(-c3ccc(F)cc3)c3cc(-c4cccc5[nH]ccc45)ccc3n2C)c1	29	0	48*	5	-1	19	5	-9
Cc1cc(=O)oc2cc(OC(C)C)ccc12	10	-3	73*	1	-2	5	+	178*
COc1cc2c(cc1OC)-c1cc(NC3CCCC3)nc(=O)n1CC2	27	-1	6	7	0	6	·	·
COc1ccc(OC)c(-c2cc(C(=O)NN=C(C)c3cccnc3)c3ccccc3n2)c1	·	·	·	·	·	12	·	·
Cc1ccc(/C=C2/SC(=S)N(CCCC(=O)Nc3cc([N+](=O)[O-])ccc3O)C2=O)cc1	-7	-2	-2	0	-4	-3	·	·
COc1ccc(-c2c(C)oc3c(CN4CCCC(C)C4)c(O)ccc3c2=O)cc1OC (centres undefined)	18	-1	39*	·	·	9	0	-2
COc1ccc(CCn2c(=N)c(C(=O)NCC3CCCO3)cc3c(=O)n4ccccc4nc32)cc1OC (centres undefined)	12	0	-4	-2	-2	-6	·	·
CC(=O)Nc1ccc2c(O)cc(S(=O)(=O)O)cc2c1	11	3	2	·	·	-3	·	·
SMILES	GDH-TPI counter-1	FadD28 FP inh	Mtb FBA inh	Rv3671c protease	Mtb UGM inh	Mtb hypoxia inh	Mtb FBA confirm	GDH-TPI counter-2
CC(C)N1CC(O)=C(c2nc3ccccc3c(=O)[nH]2)C1=N	10	0	44*	1	2	·	+	170*
Cc1ccccc1-c1nnc(-c2cccs2)o1	-4	0	29*	-9	1	26	165*	128*
COc1cc(Cn2c3ccc(NC(=S)NCc4ccc(C)cc4)cc3c(=O)n2C)ccc1F	6	-1	38*	·	·	·	180*	138*
CC1CN(C(C)CO)C(=O)c2cccc(NC(=O)Cc3ccccc3)c2OC1CN(C)C(=O)NC1CCCCC1 (centres undefined)	·	·	·	·	·	11	·	·
Cc1cc(O)c(C)c(O)c1C=NNC(=O)c1cccnc1	·	·	·	·	·	-3	·	·
O=C1c2cccc3cccc(c23)C(=O)N1OS(=O)(=O)c1ccc(Cl)cc1	5	-3	-3	-3	3	-1	·	·
